The record followed here is PubChem BioAssay (NCATS).

Results filed as inconclusive are left out. The source made the active and inactive calls. The call rests on the fitted dose curve; in most records, active means well fitted cell-killing curve with a large enough effect; inconclusive means small, poorly fitted or top-dose-only effect, or effect the other way; inactive means flat fitted curve, though single readings scatter.

What all share (assay): Primary qHTS to identify gynecologic anti-cancer compounds using libraries of approved drugs and bioactive compounds (AID 1345084); further: nearly all actives have a fitted effect of over 55% in size
In one assay the test system is Es-2. As to conditions: Gynecologic cancer cell panel viability, ATPlite luminescence, 48 h; series mostly up to 57.5 µM. The method in brief:
(§1)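 Five-concentration response, 48 h; readout is ATP-driven luciferase luminescence.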
Background: In ATP-based viability assays light output follows the ATP content of the culture.

In a further assay the test system is HeLa. The conditions noted are these: Gynecologic cancer cell panel viability, ATPlite luminescence, 48 h; series mostly up to 57.5 µM. In a few lines:
as §1

Another assay concerns Hek293T. The conditions noted are these: Gynecologic cancer cell panel viability, ATPlite luminescence, 48 h, control line for the selectivity index; series mostly up to 57.5 µM. The method in brief:
as §1

Another assay relates to JEG-3. The conditions noted are these: Gynecologic cancer cell panel viability, ATPlite luminescence, 48 h; series mostly up to 57.5 µM. In a few lines:
as §1

Another assay concerns Tov-21-G. The conditions noted are these: Gynecologic cancer cell panel viability, ATPlite luminescence, 48 h; series mostly up to 57.5 µM. The method in brief:
as §1

The subject of another assay is Tov112D. As to conditions: Gynecologic cancer cell panel viability, ATPlite luminescence, 48 h; series mostly up to 57.5 µM. The method in brief: as §1
The next assay relates to OV90. The conditions noted are these: Gynecologic cancer cell panel viability, ATPlite luminescence, 48 h; series mostly up to 57.5 µM. In a few lines: as §1
A further assay deals with SKOV3. As to conditions: Gynecologic cancer cell panel viability, ATPlite luminescence, 48 h; series mostly up to 57.5 µM. In a few lines: as §1
A further assay concerns PA-1. The conditions noted are these: Gynecologic cancer cell panel viability, ATPlite luminescence, 48 h; series mostly up to 57.5 µM. The method in brief: as §1
Potency means the concentration at half of the fitted maximal effect.

As to `CCOc1cc2c(c(F)c1OCC)C(=N)N(CC(=O)c1cc(N3CCOCC3)c(OC)c(C(C)(C)C)c1)C2`, the Potency result in the assay with Es-2, with HeLa, in the assay with Hek293T, in the assay on JEG-3, in the assay with Tov-21-G and in the assay on Tov112D was “inactive” each time.
Take `CN(C)CC(=O)N1CCC(c2ccc(NC(=O)c3ncc(C#N)[nH]3)c(C3=CCCCC3)c2)CC1`: the Potency entry in the assay on Es-2, in the assay with HeLa, in the assay with Hek293T, in the assay on JEG-3, in the assay on OV90 and with SKOV3 was “inactive” throughout. The Potency result in the assay with Tov-21-G was “inactive”.
Consider `O=C(Nc1ccc(Oc2ccnc3[nH]ccc23)c(F)c1)c1cccn(-c2ccc(F)cc2)c1=O`, for which the Potency result in the assay on Es-2, in the assay on HeLa, in the assay with Hek293T, in the assay with JEG-3, in the assay on OV90 and in the assay on PA-1 was “inactive” in each case. Also, the Potency entry with SKOV3, in the assay on Tov-21-G and in the assay on Tov112D was “inactive” each time.
In the case of `Cc1ccccc1C(=O)Nc1ccc(C(=O)N2CCCC(O)c3cc(Cl)ccc32)c(C)c1` (stereo not drawn), the Potency result in the assay on Es-2, with HeLa, in the assay on Hek293T, in the assay on JEG-3, with PA-1 and in the assay on SKOV3 was “inactive” in each case. The Potency result in the assay with Tov-21-G and in the assay with Tov112D was “inactive” in each case.
Regarding `CCN(CC)Cc1ccc2cc(COC(=O)Nc3ccc(C(=O)NO)cc3)ccc2c1`, the Potency with Es-2 is 6.31 µM (active); in the assay with HeLa, 6.31 µM (active); with Hek293T, 10 µM (active); with JEG-3 it was 3.55 µM (active); with OV90 it was 1 µM (active); in the assay with PA-1, 1.78 µM (active). The figures for the Potency with Tov-21-G and with Tov112D were 7.94 µM (active) and 7.08 µM (active), respectively.
As for `FC(F)(F)c1ccc(Nc2nc3ccc(Oc4ccnc(-c5ncc(C(F)(F)F)[nH]5)c4)cc3[nH]2)cc1`, the Potency entry with Es-2, in the assay with HeLa, with Hek293T, in the assay with JEG-3 and in the assay on Tov112D was “inactive” each time.
As to `O=C(Nc1cc2cc[nH]c2cn1)c1ccccc1`, the Potency in the assay with Es-2 was 1.58 µM (active); in the assay on HeLa it was 1.41 µM (active); with Hek293T, 2.24 µM (active); with JEG-3, 1.12 µM (active); in the assay on OV90, 0.891 µM (active); with PA-1, 0.891 µM (active). Moreover, the Potency was 2 µM (active) with SKOV3, 1.26 µM (active) in the assay with Tov-21-G and 2 µM (active) in the assay with Tov112D.
In the case of `CC1(C)O[C@@H]2C[C@H]3[C@@H]4CCC5=CC(=O)C=C[C@]5(C)[C@@H]4[C@@H](O)C[C@]3(C)[C@]2(C(=O)CO)O1`, the Potency result in the assay on Es-2, with HeLa, in the assay on Hek293T, in the assay with JEG-3, with OV90 and with PA-1 was “inactive” each time. Also, the Potency result in the assay on SKOV3, with Tov-21-G and with Tov112D was “inactive” each time.
For the compound `C[C@H](O)[C@@H]1C(=O)N2C(C(=O)O)=C(S[C@@H]3CN[C@H](CNS(N)(=O)=O)C3)[C@@H](C)[C@@H]12`, the Potency entry with Es-2, with HeLa, with Hek293T, with JEG-3, in the assay on OV90 and in the assay on PA-1 was “inactive” throughout. Also, the Potency result with Tov-21-G and in the assay on Tov112D was “inactive” in each case.
With `Cc1ncc(-c2ccnc(Nc3ccc(S(C)(=O)=O)cc3)n2)n1C(C)C`, the Potency in the assay with Es-2 is 10 µM (active); in the assay on HeLa it was 7.08 µM (active); in the assay with Hek293T, 5.01 µM (active); in the assay on PA-1 it was 5.01 µM (active); in the assay with Tov-21-G, 10 µM (active); with Tov112D, 10 µM (active). Besides, the Potency entry in the assay on JEG-3 was “inactive”.
With `c1cc(N[C@@H]2CCNC2)nc(-c2cnc3ccc(-c4cn[nH]c4)cn23)c1`, the Potency result with Es-2, in the assay with HeLa, with Hek293T and with JEG-3 was “inactive” throughout. Besides, the Potency in the assay on PA-1 was 10 µM (active); in the assay with Tov112D, 14.1 µM (active).
Regarding `CN1CCc2c(c3ccccc3n2Cc2ccc(C(=O)NO)cc2)C1`, the Potency entry in the assay on Es-2, in the assay with HeLa, with Hek293T, in the assay on JEG-3, with OV90 and in the assay with SKOV3 was “inactive” in each case. Besides, the Potency result in the assay on Tov112D was “inactive”.
As to `N#Cc1c(C2CCNCC2)cc(-c2c(O)cccc2OCC2CC2)nc1N`, the Potency entry in the assay with Es-2, in the assay with HeLa, with Hek293T, with OV90 and in the assay with Tov112D was “inactive” in each case. Besides, the Potency with Tov-21-G is 14.1 µM (active).
With `OCCNC1CCCc2c1[nH]c1ccc(-c3ccccc3)cc21` (stereo not drawn), the Potency result in the assay on Es-2, with Hek293T, in the assay on JEG-3, in the assay on OV90, in the assay on Tov-21-G and with Tov112D was “inactive” throughout. Moreover, the Potency with HeLa is 8.91 µM (active); in the assay with PA-1 it was 20 µM (active).
As for `CC(C)n1cnc2c(NCCc3ccc(O)cc3)nc(-c3csc4ccccc34)nc21`, the Potency entry in the assay with Es-2, in the assay with HeLa, in the assay on Hek293T, in the assay on JEG-3, with OV90 and in the assay with PA-1 was “inactive” in each case. Also, the Potency entry with Tov-21-G and with Tov112D was “inactive” in each case.
As to `C=CC(=O)Nc1ccc2ncnc(Nc3ccc(OCc4cccc(F)c4)c(Cl)c3)c2c1`, the Potency entry in the assay with Es-2, in the assay with HeLa, in the assay with JEG-3, with OV90, in the assay on PA-1 and in the assay on SKOV3 was “inactive” in each case. For the same compound, the Potency in the assay with Tov-21-G was 10 µM (active).
In the case of `CCn1c(=O)c2c(nc(C=Cc3ccc(OC)c(OC)c3)n2C)n(CC)c1=O`, the Potency entry with Es-2, in the assay on HeLa, in the assay with Hek293T, in the assay with JEG-3, with OV90 and with PA-1 was “inactive” throughout. The Potency entry with SKOV3, with Tov-21-G and in the assay with Tov112D was “inactive” each time.
With `CC(C)C[C@H](NC(=O)[C@@H](NC(=O)c1cccc(-c2ccccc2)n1)[C@@H](C)O)B(O)O`, the Potency in the assay on Es-2 is 0.251 µM (active); in the assay with HeLa, 0.631 µM (active); in the assay on Hek293T it was 0.316 µM (active); with OV90, 0.316 µM (active); in the assay on Tov-21-G, 0.112 µM (active).
For the compound `C[N+]1(C)[C@@H]2C[C@@H](OC(=O)C(O)(c3cccs3)c3cccs3)C[C@H]1[C@@H]1O[C@@H]12`, the Potency result in the assay on Es-2, in the assay on HeLa, with Hek293T, in the assay with JEG-3, in the assay on OV90 and in the assay on PA-1 was “inactive” each time. Moreover, the Potency entry in the assay with SKOV3, with Tov-21-G and in the assay on Tov112D was “inactive” in each case.
Turning to `Nc1ccn(C2CO[C@H](CO)O2)c(=O)n1` (stereo partly drawn), the Potency entry with Es-2, in the assay on HeLa, in the assay on Hek293T, in the assay on JEG-3, in the assay with OV90 and in the assay on PA-1 was “inactive” each time. Further, the Potency entry in the assay on SKOV3, with Tov-21-G and in the assay on Tov112D was “inactive” in each case.
Turning to `c1ccc2c(Oc3nc(Nc4ccc(N5CCOCC5)cc4)c4ncn(C5CCCCC5)c4n3)cccc2c1`, the Potency result with Es-2, with HeLa, with Hek293T, with JEG-3, in the assay on OV90 and in the assay on PA-1 was “inactive” in each case. Also, the Potency entry with SKOV3, in the assay with Tov-21-G and in the assay on Tov112D was “inactive” throughout.
Turning to `CCOC(=O)[C@@H](N)Cc1ccc(-c2cc(O[C@H](c3ccc(Cl)cc3-n3ccc(C)n3)C(F)(F)F)nc(N)n2)cc1`, the Potency entry with Es-2, in the assay on HeLa, in the assay on Hek293T, in the assay with JEG-3, with OV90 and in the assay with PA-1 was “inactive” each time. The Potency result in the assay on SKOV3, in the assay with Tov-21-G and in the assay on Tov112D was “inactive” each time.
